From PubChem BioAssay (Tox21) come the findings set out here.

“And” between values parts separate entries of the source, which are not always exact repeats. Equal values may be shown once. Results filed as inconclusive are left out. Some compounds were tested as several samples or in several runs, with calls that do not always agree. The source made the active and inactive calls. Unless noted, calls follow the shape of the full dose curve.

Test [1] is described as follows: qHTS assay to identify small molecule agonists of the sonic hedgehog signaling (Shh) pathway (AID 1259368).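 Also: NIH/3T3-derived 3T3Gli1-Luc cells carrying a stable Gli1-driven firefly luciferase reporter; series mostly up to about 92 µM; nearly all actives have a fitted effect of over 15% in size.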 A digest of the protocol:
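Quantitative high-throughput format using a Gli1-driven firefly luciferase reporter line derived from NIH/3T3 cells. After a 24 hr compound treatment at 37 C and 5% CO2, luminescence reported Gli1 response element activity.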
In general terms: qHTS replaces the single test concentration by a dilution series.

A short description of test [2]: qHTS assay to identify small molecule antagonists of the sonic hedgehog signaling (Shh) pathway (AID 1259369). Also: nearly all actives have a fitted effect of over 45% in size. Also: potency is read from the fitted curve at half-maximal effect. The method, boiled down:
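Stable Gli1-Luc reporter NIH/3T3 clone; quantitative HTS in stimulated mode with conditioned medium. Luminescence measured after 24hr compound treatment at 37 C.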

Test [3] deals with Estrogen receptor beta (Homo sapiens) (UniProt Q92731). Nature of the test: qHTS assay to identify small molecule agonists of the estrogen receptor beta (ER-beta) signaling pathway (AID 1259377; active = well fitted activation curve with a large enough effect in the signal ratio in the repeat runs, not every such curve was filed as active; the % refers to the signal ratio; also: potency is read from the fitted curve at half-maximal effect). The method, boiled down: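 ER-beta-UAS-bla HEK293T cells in medium with 2% charcoal-stripped FBS were exposed to compounds for 16 h at 37C. Beta-lactamase reporter activity was read as fluorescence after 2 h with LiveBLAzer B/G FRET substrate at room temperature.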
Chain of Estrogen receptor beta (Homo sapiens) (Q92731 whole entry, looked up): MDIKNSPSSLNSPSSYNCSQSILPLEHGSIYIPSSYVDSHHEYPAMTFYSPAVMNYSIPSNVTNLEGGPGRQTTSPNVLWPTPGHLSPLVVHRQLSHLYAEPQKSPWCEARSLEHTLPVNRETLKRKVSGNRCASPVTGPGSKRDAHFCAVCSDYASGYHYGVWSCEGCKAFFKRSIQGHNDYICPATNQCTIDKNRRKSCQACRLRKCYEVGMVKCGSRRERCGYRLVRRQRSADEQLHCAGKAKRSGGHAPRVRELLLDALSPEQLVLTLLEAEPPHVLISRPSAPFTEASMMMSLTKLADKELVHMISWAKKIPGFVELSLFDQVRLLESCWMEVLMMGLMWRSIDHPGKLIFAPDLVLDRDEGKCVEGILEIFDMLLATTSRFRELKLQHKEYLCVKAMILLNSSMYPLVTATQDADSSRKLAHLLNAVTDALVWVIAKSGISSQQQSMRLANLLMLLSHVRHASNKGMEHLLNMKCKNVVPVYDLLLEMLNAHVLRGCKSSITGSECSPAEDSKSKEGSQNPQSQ

Test [4] is described as follows: qHTS assay to identify small molecule agonists of the androgen receptor (AR) signaling pathway in the presence of an antagonist - cell viability counter screen (AID 1259379; active = well fitted curve in the direction sought with a large enough effect in the repeat runs; an effect the other way counts as inactive or inconclusive; also: nearly all actives have a fitted effect of over 25% in size; also: potency is read from the fitted curve at half-maximal effect). The method, boiled down: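 Nilutamide-containing (3.0uM final) MDA-kb2 cultures, 3,000 cells/well, were treated with compounds across 15 concentrations. After 16 hr at 37C with no CO2, cell viability was determined by CellTiter-Fluor fluorescence in the luciferase assay wells.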

In test [5] the target is Androgen receptor (Homo sapiens) (UniProt P10275). As to the kind of experiment: qHTS assay to identify small molecule agonists of the androgen receptor (AR) signaling pathway in the presence of an antagonist (AID 1259381). Also: nearly all actives have a fitted effect of over 15% in size. The method, boiled down:
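Reporter-gene luminescence from MDA-kb2 cells exposed 16hr at 37C (0% CO2) to 15-point compound titrations with 3.0uM final nilutamide as AR antagonist.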

Test [6] deals with Estrogen receptor (Homo sapiens) (UniProt P03372). As to the kind of experiment: qHTS assay to identify small molecule agonists of the estrogen receptor alpha (ER-alpha) signaling pathway in the presence of an antagonist (AID 1259383). Also: top concentration of the series differs between compounds; nearly all actives have a fitted effect of over 15% in size. A digest of the protocol:
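Readout was ERE-driven luciferase luminescence in VM7Luc4E2 cells, which express full-length ER-alpha endogenously. Compounds were tested at 15 concentrations for 22hr alongside 10.0nM ICI-182,780 (final concentration).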

A short description of test [7]: qHTS assay to identify small molecule agonists or antagonists of the thyroid stimulating hormone receptor (TSHR) signaling pathway - wild type cell line counter screen (AID 1259384). A digest of the protocol:
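Wild-type Hek293 cells, 800/well, 18 h at 37C, then compound with Ro20-1724 for 30 min RT. cAMP by HTRF (cAMP-d2/anti-cAMP cryptate), 1 h RT, fluorescence read. 15 concentrations, triplicates.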

Test [8] has as its target Thyrotropin receptor (Homo sapiens) (UniProt P16473). Nature of the test: qHTS assay to identify small molecule antagonists of the thyroid stimulating hormone receptor (TSHR) signaling pathway (AID 1259385). Also: nearly all actives have a fitted effect of over 20% in size. A digest of the protocol:
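TSHR-HEK293 cells (800/well) plated 18 h, then compounds with Ro20-1724 and TSH at 1.5 ng/mL final, 30 min at room temperature. cAMP quantified by HTRF (cAMP-d2/anti-cAMP-cryptate, 1 h); 15 concentrations in triplicate.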

A short description of test [9]: qHTS assay to identify small molecule agonists of the estrogen receptor alpha (ER-alpha) signaling pathway in the presence of an antagonist - cell viability counter screen (AID 1259386; active = well fitted curve in the direction sought with a large enough effect in the repeat runs; an effect the other way counts as inactive or inconclusive;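 also: cells exposed to compounds for 22 h at 37 °C before the viability read; nearly all actives have a fitted effect of over 30% in size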; also: potency is read from the fitted curve at half-maximal effect). The method, boiled down:
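In this counter screen, compound effects on VM7Luc4E2 viability were tested in the presence of the antagonist ICI-182,780 at 10.0nM final. Compounds were dosed at 15 concentrations, exposure lasted 22hr, and the CellTiter-Fluor signal was read.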

For test [10], the target named is Progesterone receptor (Homo sapiens) (UniProt P06401). Nature of the test: qHTS assay to identify small molecule antagonists of the progesterone receptor (PR) signaling pathway (AID 1346795; active = well fitted inhibition curve with a large enough effect in the signal ratio in the repeat runs, not every such curve was filed as active; the % refers to the signal ratio). The method, boiled down: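 PR-UAS-bla HEK293T cells with beta-lactamase reporter under UAS control, in 2% charcoal-stripped FBS, treated with compounds plus 1 nM promegestone (R5020, final) for 16 hr at 37C. Read-out: FRET beta-lactamase substrate fluorescence after 2 hr at room temperature.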
Chain of Progesterone receptor (Homo sapiens) (P06401 whole entry, looked up): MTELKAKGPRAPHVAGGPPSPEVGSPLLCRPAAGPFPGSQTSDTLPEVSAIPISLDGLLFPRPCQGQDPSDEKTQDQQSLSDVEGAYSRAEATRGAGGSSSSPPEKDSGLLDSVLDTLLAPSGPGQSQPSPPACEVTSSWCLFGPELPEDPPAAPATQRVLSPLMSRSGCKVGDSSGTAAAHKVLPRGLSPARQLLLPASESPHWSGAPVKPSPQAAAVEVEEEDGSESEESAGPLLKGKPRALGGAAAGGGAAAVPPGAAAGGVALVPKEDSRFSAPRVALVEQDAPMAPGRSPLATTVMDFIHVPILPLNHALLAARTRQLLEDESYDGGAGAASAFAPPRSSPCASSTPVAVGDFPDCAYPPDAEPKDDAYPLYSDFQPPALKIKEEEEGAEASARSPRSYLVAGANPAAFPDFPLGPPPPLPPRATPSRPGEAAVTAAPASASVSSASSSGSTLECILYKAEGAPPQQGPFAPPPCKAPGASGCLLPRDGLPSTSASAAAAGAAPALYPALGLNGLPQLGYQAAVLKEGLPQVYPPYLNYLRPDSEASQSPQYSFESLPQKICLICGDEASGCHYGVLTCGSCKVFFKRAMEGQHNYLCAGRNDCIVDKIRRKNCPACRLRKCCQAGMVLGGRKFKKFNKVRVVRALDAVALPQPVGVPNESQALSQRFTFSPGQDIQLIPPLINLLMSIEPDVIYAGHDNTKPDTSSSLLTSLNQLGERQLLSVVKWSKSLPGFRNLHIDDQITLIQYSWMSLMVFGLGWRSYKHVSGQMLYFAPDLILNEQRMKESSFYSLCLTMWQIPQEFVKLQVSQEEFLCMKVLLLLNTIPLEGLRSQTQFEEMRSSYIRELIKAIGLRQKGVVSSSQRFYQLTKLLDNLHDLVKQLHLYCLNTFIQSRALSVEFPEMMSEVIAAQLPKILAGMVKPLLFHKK

A short description of test [11]: qHTS assay to identify small molecule antagonists of the progesterone receptor (PR) signaling pathway - cell viability counter screen (AID 1346798; active = well fitted curve in the direction sought with a large enough effect in the repeat runs; an effect the other way counts as inactive or inconclusive; also: series mostly up to about 92 µM; nearly all actives have a fitted effect of over 50% in size). A digest of the protocol: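 PR-UAS-bla HEK293T cells, 3,000/well in 2% charcoal-stripped FBS medium, dosed with compounds plus R5020 agonist and incubated 16 h at 37C. Viability then measured in the same wells by CellTiter-Glo luminescence after 30 min at RT.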

Test [12] is described as follows: qHTS assay to identify small molecule agonists of the progesterone receptor (PR) signaling pathway - cell viability counter screen (AID 1346799). Also: nearly all actives have a fitted effect of over 45% in size. Also: potency is read from the fitted curve at half-maximal effect. The method, boiled down:
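Counter screen in the PR-UAS-bla HEK293T wells (2% charcoal-stripped FBS, 16 h compound exposure at 37 C) after the bla read. CellTiter-Glo added, 30 min at room temperature, luminescence read as cell viability.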

Test [13] in a line: qHTS assay to identify small molecule antagonists of the TGF-beta/Smad signaling pathway - cell viability counter screen (AID 1346824; active = well fitted curve in the direction sought with a large enough effect in the repeat runs; an effect the other way counts as inactive or inconclusive; also: nearly all actives have a fitted effect of over 50% in size). A digest of the protocol:
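SBE-bla HEK 293T cells, incubated overnight, then compound plus 0.25 ng/mL TGF-beta1 (stock added) for 5 hr at 37 C. Viability was read in the same wells by CellTiter-Glo luminescence after 30 min at room temperature.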

Test [14] is described as follows: qHTS assay to identify small molecule agonists of the TGF-beta/Smad signaling pathway - cell viability counter screen (AID 1346829; active = well fitted curve in the direction sought with a large enough effect in the repeat runs; an effect the other way counts as inactive or inconclusive; also: top concentration of the series differs between compounds; nearly all actives have a fitted effect of over 45% in size). A digest of the protocol:
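Compound-treated SBE-bla HEK 293T cells (5 hr, 37 C) were assessed for viability with CellTiter-Glo in parallel with the reporter read.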

Test [15] in a line: qHTS assay to identify small molecule agonists of the TGF-beta/Smad signaling pathway (AID 1346859; active = well fitted activation curve with a large enough effect in the signal ratio in the repeat runs, not every such curve was filed as active; the % refers to the signal ratio; also: series mostly up to about 77 µM). A digest of the protocol:
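SBE-bla HEK293T cells plated overnight, then compound exposure for 5 h at 37 C. Beta-lactamase reporter read with LiveBLAzer B/G FRET substrate after 2 h at room temperature, fluorescence at 405 nm excitation, 460/530 nm emission.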

For test [16], the target named is Thyrotropin-releasing hormone receptor (Homo sapiens) (UniProt P34981). As to the kind of experiment: qHTS assay to identify small molecule antagonists of the thyrotropin-releasing hormone receptor (TRHR) signaling pathway (AID 1346877; active = well fitted inhibition curve with a large enough effect in the repeat runs, not every such curve was filed as active; also: series mostly up to about 51 µM). The method, boiled down: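 Kinetic fluorescence (3 min, 1 s resolution) following stimulation with TRH at 1 nM final; HEK293 cells bearing human TRHR; 5 min compound preincubation at RT; concentration-response over 15 points, triplicates.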
Chain of Thyrotropin-releasing hormone receptor (Homo sapiens) (P34981 whole entry, looked up): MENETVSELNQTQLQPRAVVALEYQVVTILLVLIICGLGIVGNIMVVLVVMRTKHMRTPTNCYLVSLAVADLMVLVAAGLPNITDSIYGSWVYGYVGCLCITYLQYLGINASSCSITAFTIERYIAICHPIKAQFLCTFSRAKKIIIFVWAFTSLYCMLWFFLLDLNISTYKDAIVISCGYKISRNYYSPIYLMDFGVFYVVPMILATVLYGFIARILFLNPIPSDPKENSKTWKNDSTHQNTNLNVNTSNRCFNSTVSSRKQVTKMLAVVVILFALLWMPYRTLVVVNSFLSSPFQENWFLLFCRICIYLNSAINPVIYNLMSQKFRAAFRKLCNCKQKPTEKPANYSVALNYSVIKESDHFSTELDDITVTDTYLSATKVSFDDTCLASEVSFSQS

A short description of test [17]: qHTS assay to identify small molecule agonists of the estrogen receptor beta (ER-beta) signaling pathway - cell viability counter screen (AID 1259380; active = well fitted curve in the direction sought with a large enough effect in the repeat runs; an effect the other way counts as inactive or inconclusive; also: nearly all actives have a fitted effect of over 30% in size; also: potency is read from the fitted curve at half-maximal effect). A digest of the protocol:
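Steps: plate ER-beta-UAS-bla HEK293T cells, rest 6 hr; add compounds in DMSO; incubate 16 hr at 37C, 5% CO2; add FRET substrate 2 hr; add CellTiter-Glo, wait 30 min at room temperature; read luminescence.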

The target of test [18] is Progesterone receptor (Homo sapiens) (UniProt P06401). As to the kind of experiment: qHTS assay to identify small molecule agonists of the progesterone receptor (PR) signaling pathway (AID 1346784). Also: nearly all actives have a fitted effect of over 30% in size. Also: potency is read from the fitted curve at half-maximal effect. A digest of the protocol: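 PR-UAS-bla HEK 293T cells (beta-lactamase reporter under UAS) in 2% charcoal-stripped FBS, dosed with 23 nL compound after 6 hr, incubated 16hr at 37C. LiveBLAzer B/G FRET substrate added, fluorescence read after 2 hours.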

A short description of test [19]: qHTS assay to identify small molecule antagonists of the estrogen receptor beta (ER-beta) signaling pathway - cell viability counter screen (AID 1259382; active = well fitted curve in the direction sought with a large enough effect in the repeat runs; an effect the other way counts as inactive or inconclusive;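 also: HEK293T cells carrying ER-beta-UAS-bla reporter stimulated with estradiol; series mostly up to about 92 µM; nearly all actives have a fitted effect of over 55% in size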). A digest of the protocol:
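Viability is scored by CellTiter-Glo luminescence (30 min, room temperature) in ER-beta-UAS-bla HEK293T wells already read for reporter fluorescence. Compound exposure lasts 16 hr at 37C alongside 1nM 17-beta-estradiol in charcoal-stripped serum medium.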

Chain of Thyrotropin receptor (Homo sapiens) (P16473 whole entry, looked up): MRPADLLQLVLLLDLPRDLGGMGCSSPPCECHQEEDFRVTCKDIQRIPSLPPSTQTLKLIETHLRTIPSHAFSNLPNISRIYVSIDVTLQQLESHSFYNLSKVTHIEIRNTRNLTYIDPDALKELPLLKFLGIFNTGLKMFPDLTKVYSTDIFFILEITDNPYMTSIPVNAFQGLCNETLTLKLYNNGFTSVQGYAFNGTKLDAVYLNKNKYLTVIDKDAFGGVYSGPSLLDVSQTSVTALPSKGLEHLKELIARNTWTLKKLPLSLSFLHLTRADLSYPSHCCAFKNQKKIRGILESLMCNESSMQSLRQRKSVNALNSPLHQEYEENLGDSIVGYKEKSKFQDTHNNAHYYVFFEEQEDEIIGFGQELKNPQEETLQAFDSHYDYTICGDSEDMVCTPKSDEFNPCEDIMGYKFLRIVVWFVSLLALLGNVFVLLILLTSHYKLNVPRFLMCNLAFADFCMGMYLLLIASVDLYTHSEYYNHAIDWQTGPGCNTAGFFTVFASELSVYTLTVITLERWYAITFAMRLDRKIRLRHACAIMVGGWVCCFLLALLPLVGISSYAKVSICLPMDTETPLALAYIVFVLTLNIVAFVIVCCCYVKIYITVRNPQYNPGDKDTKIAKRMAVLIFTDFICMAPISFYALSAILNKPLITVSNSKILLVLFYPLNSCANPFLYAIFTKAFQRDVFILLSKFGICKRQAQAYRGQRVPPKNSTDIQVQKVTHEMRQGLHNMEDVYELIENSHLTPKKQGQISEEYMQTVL
Chain of Estrogen receptor (Homo sapiens) (P03372 whole entry, looked up): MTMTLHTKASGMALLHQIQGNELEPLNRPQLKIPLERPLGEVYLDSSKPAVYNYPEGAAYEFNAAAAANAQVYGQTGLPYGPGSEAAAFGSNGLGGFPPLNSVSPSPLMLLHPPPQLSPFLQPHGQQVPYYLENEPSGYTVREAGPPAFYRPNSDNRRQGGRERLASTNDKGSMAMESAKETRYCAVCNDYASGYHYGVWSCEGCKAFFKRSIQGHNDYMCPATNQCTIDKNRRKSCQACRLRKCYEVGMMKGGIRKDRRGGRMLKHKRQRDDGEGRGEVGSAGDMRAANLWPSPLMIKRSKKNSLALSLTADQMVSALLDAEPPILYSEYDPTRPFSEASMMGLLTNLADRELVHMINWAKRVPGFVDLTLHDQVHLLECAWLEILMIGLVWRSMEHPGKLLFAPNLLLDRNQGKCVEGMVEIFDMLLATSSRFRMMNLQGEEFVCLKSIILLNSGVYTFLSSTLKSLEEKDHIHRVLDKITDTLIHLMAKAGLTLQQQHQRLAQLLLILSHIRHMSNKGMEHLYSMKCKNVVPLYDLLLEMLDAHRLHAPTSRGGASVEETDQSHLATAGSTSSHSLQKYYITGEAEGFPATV
Chain of Androgen receptor (Homo sapiens) (P10275 whole entry, looked up): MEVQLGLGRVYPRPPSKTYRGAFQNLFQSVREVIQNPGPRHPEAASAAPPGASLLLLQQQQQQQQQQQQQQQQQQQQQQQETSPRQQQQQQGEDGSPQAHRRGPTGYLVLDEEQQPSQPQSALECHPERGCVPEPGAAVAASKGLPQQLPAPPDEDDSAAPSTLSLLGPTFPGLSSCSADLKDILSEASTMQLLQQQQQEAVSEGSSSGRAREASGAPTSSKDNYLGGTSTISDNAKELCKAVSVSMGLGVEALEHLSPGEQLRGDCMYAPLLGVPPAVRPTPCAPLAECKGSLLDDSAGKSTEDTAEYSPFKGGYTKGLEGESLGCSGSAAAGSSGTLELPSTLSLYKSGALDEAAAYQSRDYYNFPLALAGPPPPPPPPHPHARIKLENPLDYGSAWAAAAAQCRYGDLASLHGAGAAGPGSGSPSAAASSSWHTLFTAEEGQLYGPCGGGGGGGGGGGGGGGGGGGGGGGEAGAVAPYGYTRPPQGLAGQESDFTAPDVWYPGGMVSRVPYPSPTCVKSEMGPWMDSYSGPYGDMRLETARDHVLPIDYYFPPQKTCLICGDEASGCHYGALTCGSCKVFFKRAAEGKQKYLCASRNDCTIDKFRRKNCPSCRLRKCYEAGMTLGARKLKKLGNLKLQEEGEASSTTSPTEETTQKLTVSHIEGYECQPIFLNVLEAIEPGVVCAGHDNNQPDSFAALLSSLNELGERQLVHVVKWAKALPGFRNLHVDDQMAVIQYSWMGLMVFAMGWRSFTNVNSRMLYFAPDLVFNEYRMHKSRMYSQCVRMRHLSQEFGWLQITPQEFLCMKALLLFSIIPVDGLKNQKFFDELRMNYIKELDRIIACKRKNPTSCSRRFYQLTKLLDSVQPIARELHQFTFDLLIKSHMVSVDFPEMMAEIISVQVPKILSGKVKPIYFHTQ

For the compound `CCCCCCCCOC(=O)c1ccccc1C(=O)OCCCCCCCC`, the Potency result in test [1], in test [2], in test [3], in [4], in test [5] and in test [6] was “inactive” each time. The Potency result in test [9], in test [10], in [11], in [12], in test [13] and in test [14] was “inactive” in each case. Further, the Potency entry in test [16] was “inactive”. In addition, the compound was called inactive in test [7], in [8] and in [15].

Consider `Nc1cccnc1`, for which the Potency entry in [1], in test [2], in test [3], in test [4], in test [17] and in test [6] was “inactive” each time. The Potency result in test [9], in test [18], in test [10], in test [11], in [12] and in test [13] was “inactive” each time. The Potency entry in [14] and in test [16] was “inactive” each time. The outcome in test [7], in test [8] and in [15] was inactive.

With `Cc1c(COC(=O)[C@@H]2[C@H](/C=C(\Cl)C(F)(F)F)C2(C)C)cccc1-c1ccccc1`, the Potency result in [1], in test [2], in test [3], in [4], in [17] and in test [6] was “inactive” throughout. Moreover, the Potency result in [9], in test [18], in [10], in [13] and in test [14] was “inactive” each time. Moreover, the result in [7], in [8] and in [15] was inactive. Besides, the Potency result in [12] is “inactive and 54.3 µM (active)”.

`Cc1ccccc1[N+](=O)[O-]`: the Potency entry in [1], in test [2], in [3], in [4], in test [19] and in test [6] was “inactive” each time. The Potency entry in [9], in [18], in test [10], in [11], in [12] and in test [13] was “inactive” throughout. For the same compound, the Potency result in test [14] and in test [16] was “inactive” throughout. Also, the outcome in test [7], in test [8] and in [15] was inactive.

With `CCC(C)c1cc([N+](=O)[O-])cc([N+](=O)[O-])c1O` (configuration not stated), the Potency result in test [1], in [3], in test [17], in test [6], in test [18] and in test [10] was “inactive” each time. The Potency entry in [11], in test [12], in test [13] and in test [14] was “inactive” throughout. Also, the Potency result in [2] was “inactive and 12.2 µM (active)”; in test [4], “inactive and 21.7 µM (active)”; in [9] it was “inactive and 24.3 µM (active)”. Moreover, the compound was called inactive in [7], in [8] and in test [15].

With `C[C@]12CCC(=O)C[C@@H]1CC[C@@H]1[C@@H]2CC[C@]2(C)[C@@H](O)CC[C@@H]12`, the Potency result in test [1], in test [9], in [13] and in test [14] was “inactive” each time. In addition, the Potency in test [2] was 17 µM (active) and 13.7 µM (active); in [3], 853 nM (active) and 546 nM (active); in test [4] it was 67.8 µM (active) and inactive; in test [17] it was 13.5 µM (active) and 12.2 µM (active); in test [18], 3.03 µM (active) and 1.94 µM (active); in [12], 48 µM (active). Moreover, the call in test [15] was inactive.

Consider `O=C1C=CC(=O)C=C1`, for which the Potency entry in test [1], in test [2], in [3], in test [4], in test [19] and in test [9] was “inactive” each time. Further, the Potency entry in test [10], in test [11], in test [12], in [13], in test [14] and in [16] was “inactive” in each case. Besides, the compound was classed as inactive in [7], in test [8] and in test [15].
